A selection: hits, their analogues and other compounds. The true share with any hit is near 19%.
Cycloheximide cs = counter-screen hit for Shiga toxin inhibitors, cycloheximide; cell reporter, cycloheximide protein synthesis inhibition counterscreen; AID 2314; 12% of 300,000 active; max response, %; in the data active means max response mostly above about 13%, no sharp cut-off; inactive means mostly below about 14%; further: read at 38.3 µM for the half of the compounds with a filed dose; 0% is about no effect
Shiga inhibitor = blocks Shiga toxin action in Vero cells | Vero cells, Shiga toxin protein synthesis inhibition reporter | inhibition, % at 38.7 µM | 9.2% of 290,000 active; in the data active means inhibition mostly above about 28%, no sharp cut-off; inactive means mostly below about 43%; further: 0% is about no effect
AMA1-RON2 inh = inhibitors of Plasmodium falciparum AMA1-RON2 interaction; AlphaScreen AMA1-biotinylated RON2 peptide binding; Potency, µM (series often up to 58.2 µM), for the others: at the top dose activity change, negative = inhibition, hits mostly inhibitors; 0.2% of 360,000 active;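 further: potency means the concentration at half of the fitted maximal effect; 0% = vehicle wells and -100% = peptide control; nearly all actives have a fitted effect of over 45% in size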
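AMA1 (3D7) with his tag at 25 nM final met compounds first, then biotinylated RON2 peptide at 25 nM; detection used donor plus acceptor beads, 10 µg/mL apiece, read by AlphaScreen after 30 min at room temperature.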
Pf growth 96h = P. falciparum growth inhibition at 96 hour, primary screen for plastid delayed-death inhibitors; AID 504834; 6.9% of 320,000 active; P. falciparum luciferase reporter growth, 96 h; Potency, µM (doses to about 28.7 µM), inactives show at the top dose activity change, negative = inhibition, most hits filed as inhibitors; further: potency means the concentration at half of the fitted maximal effect; on the % scale 0 is the no-effect control and ±100 the full control effect
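Delayed-death screen, second-generation endpoint: infected erythrocytes, 2% hematocrit, 0.05% parasitemia final; 96 hours at 37 C, 5% CO2; luciferase detection reagent; luminescence decrease equals reduced growth.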
SARS PLpro yeast = SARS-CoV PLP inhibition in yeast; S. cerevisiae expressing SARS-CoV PLpro, growth rescue; Potency, µM (series often up to 32.9 µM), for inactives: at the highest dose activity, positive = growth rescue, hits mostly activators; 0.19% of 330,000 active; calls by dose curve; further: potency means the concentration at half of the fitted maximal effect; 0% is about no effect; nearly all actives have a fitted effect of over 55% in size
Pf growth 48h = P. falciparum growth inhibition at 48 hours (one generation); P. falciparum luciferase growth in erythrocytes, 48 h; Potency, µM (top dose mostly 28.7 µM), for inactives: at the highest dose activity change, negative = inhibition, most hits filed as inhibitors; 5.9% of 310,000 active; AID 504832; further: potency means the concentration at half of the fitted maximal effect; on the % scale 0 is the no-effect control and ±100 the full control effect
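Parasite viability was followed by luminescence of a genomically integrated firefly luciferase. Cultures held 0.1% parasitemia at 2% hematocrit (final), incubated under 5% CO2 at 37 C.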
* marks the source's active call; other numbers are inactive results; i = inactive; ? = inconclusive; · = no result given; [ ] = another dose, or the depositor's remark. Unless noted, the call rests on the fitted dose curve; in most records, active means well fitted curve in the direction sought with a large enough effect; inconclusive means small, poorly fitted or top-dose-only effect, or another doubt; inactive means no such curve, though single readings can be large; an effect the other way counts as inactive or inconclusive.

SMILES	Cycloheximide cs	Shiga inhibitor	AMA1-RON2 inh	Pf growth 96h	SARS PLpro yeast	Pf growth 48h
COc1ccc(OC)c(Cc2nnc(CCC(=O)NC3C4CC5CC(C4)CC3C5)o2)c1 (stereo not drawn)	6.5	-15.6	13.7%	0.2%	0.7%	10.4µM*
O=c1oc(-c2cccs2)nc2sc3c(c12)CCCCC3	26.4*	58.7*	7.4%	32.2%	0.6%	21.3%
Cc1cnc(NC(=O)c2cc3ccccc3o2)s1	17.7*	46.7	59.1%	472.2%	-0.4%	234.4%
O=C(NCc1cccnc1)c1cccc2c1C(=O)N(Cc1cccnc1)C2	-2.3	17.4	-13.3%	?	3.6%	·
Cc1cc(/C=N/NC(=O)c2cccs2)c(C)n1-c1cnccn1	47.7*	59.2*	89.9%	73.2%	-3.7%	265.9%
CCOC(=O)C(C)Oc1ccc(C2NC(=O)NC(C)=C2C(=O)Nc2ccccc2C)cc1 (stereo not drawn)	0.4	-0.7	2.7%	?	-3.0%	10.4µM*
CCc1c(C)sc(NC(=O)c2cc(C(C)C)on2)c1C#N	13.0*	55.1*	-2.2%	54.6%	2.7%	22.9%
N#CCc1nn(Cc2ccc(F)cc2)c(=O)c2ccccc12	-1.6	-3.7	11.8%	1.3%	0.8%	7.5%
Cc1ccc(S(=O)(=O)N(C)C)cc1NC(=O)CSc1nc2ccccc2[nH]1	-2.4	-10.8	2.1%	9.28µM*	7.1%	?
CC(NC(=O)c1cccc(S(=O)(=O)N2CCN(Cc3ccccc3)CC2)c1)c1ccc(Br)cc1 (stereo not drawn)	2.8	23.4	-11.9%	?	?	?
CCO[C@H]1OC(C(=O)N2CCN(Cc3ccc4c(c3)OCO4)CC2)=C[C@@H](c2cn(C(C)=O)c3ccccc23)[C@@H]1CCCO	1.5	-15.3	-17.7%	7.38µM*	1.0%	1.04µM*
c1ccc(-n2ncc3c(NCCN4CCCCC4)ncnc32)cc1	52.0*	65.7*	-4.1%	392.9%	-1.8%	122.2%
CCCN(CCC)S(=O)(=O)c1ccc(C(=O)Nc2nc(-c3ccccc3)c(C(=O)OCC)s2)cc1	-2.5	2.6	10.7%	-11.8%	10.6%	11.9%
COCCn1c(SCC(=O)NC(C)c2ccc(F)cc2)nc2ccccc21 (stereo not drawn)	-2.1	-4.0	6.2%	16.3%	1.2%	-4.3%
Cn1cccc1C(=O)NNC(=O)COc1ccccc1Cl	·	·	48.2%	33.2%	0.4%	56.5%
Cc1ccc(/C=N/n2cnc3sc(C)c(C)c3c2=O)o1	26.0*	47.0	-7.3%	56.4%	-7.3%	i
O=C(Nc1ccc(Cl)cc1-c1nc2ccccc2s1)c1ccco1	13.3	78.9*	20.9%	?	2.7%	37.0%
O=c1c(O)c(-c2ccc(O)cc2O)oc2cc(O)cc(O)c12	0.8	-3.6	·	-10.3%	18.7%	-10.4%
CC1=NN(C(=O)c2ccncc2)C(=O)C1N=Nc1ccc2ccccc2c1 (stereo not drawn)	·	·	-25.0%	·	·	·
CCOc1ccc(NC(=O)CSc2nnc(C3CC3)n2N)cc1	-2.1	-8.5	5.8%	0.7%	-5.0%	12.6%
CCCCOc1ccc(C(=O)N/N=C/c2cn[nH]c2-c2ccc(OC)c(OC)c2)cc1	-2.6	3.3	36.4%	?	-25.8%	-5.9%
OC(c1ccccc1)c1nc2ccccc2[nH]1 (stereo not drawn)	-1.1	·	-9.1%	-10.9%	3.0%	12.6%
CCOC(=O)c1ccccc1NC(=O)/C=C/C(=O)O	4.4	0.5	13.4%	35.6%	?	-0.7%
O=S(NC1CCCCC1)C12CC3CC(CC(C3)C1)C2 (stereo not drawn)	5.5	-1.3	-4.8%	5.3%	1.5%	·
C=CCNC(=O)c1scc2c1CCCC2	16.2*	51.5	3.8%	-5.8%	-2.8%	1.6%
SMILES	Cycloheximide cs	Shiga inhibitor	AMA1-RON2 inh	Pf growth 96h	SARS PLpro yeast	Pf growth 48h
Cc1nc2scc(-c3ccc(Cl)cc3)c2c(=O)o1	-4.8	-8.9	-1.7%	-18.7%	-4.4%	·
CCOc1ccc(-c2cc(CCCC(=O)NCc3cccnc3)no2)cc1	51.3*	64.8*	-1.4%	6.7%	-13.3%	22.0%
Cc1ccc(Cn2nc(C)c(NC(=O)c3noc4c3CCCCC4)c2C)cc1	1.8	1.8	-1.6%	?	-16.6%	-25.3%
CC(=O)C(Cc1ccccc1)NC(=O)COC(=O)c1ccc(-n2cnnn2)cc1 (stereo not drawn)	·	·	8.6%	·	1.2%	·
Cc1cccn2c(=O)c3cc(C(=O)NCCN4CCOCC4)c(=N)n(CCCN4CCOCC4)c3nc12	-2.9	-9.6	43.8%	0.5%	0.6%	2.94µM*
COc1ccc(C(=O)NCC(c2ccc(F)cc2)N2CCOCC2)cc1S(=O)(=O)N1CCCC1 (stereo not drawn)	0.7	-9.8	11.5%	10.4µM*	7.2%	?
CCc1ccc(Nc2n[n+](-c3ccccc3)c(-c3c(Cl)cccc3Cl)s2)cc1	0.2	-1.3	?	?	-6.4%	10.4µM*
Cc1ccc(C(=O)Cc2cc3ccccc3oc2=O)c(C)c1	57.5*	66.6*	-0.9%	?	-1.5%	91.0%
CCc1ccc(-c2csc(NC(=O)C3=NN(c4ccccc4)C(=O)CC3)n2)cc1	1.7	2.1	14.9%	?	-15.8%	-29.0%
COC(=O)c1ccc(OCCOc2ccccc2)cc1	22.1*	59.1*	21.1%	68.8%	-24.1%	·
COc1cccc(CN2CCC(n3nccc3NC(=O)CCOc3ccccc3)CC2)c1	-2.1	-7.6	-11.1%	3.29µM*	-0.8%	?
CC(CCC(=O)Nc1nncs1)C(=O)O (stereo not drawn)	-3.8	5.0	-0.3%	11.7µM*	-1.0%	-1.4%
O=S(=O)(/N=C/c1c(O)ccc2ccccc12)c1cccs1	6.3	-3.4	·	0.4%	2.3%	·
COC(=O)CCSc1nc(N2CCOCC2)c2c(c1C#N)CC(C)(C)OC2	-3.6	-4.1	14.9%	?	0.5%	?
CN1CCc2c(sc3c2C(=O)NC(c2cccc(OC(=O)c4cccs4)c2)N3)C1 (stereo not drawn)	44.8*	70.3*	20.7%	?	12.8%	116.5%
O=C(COc1ccccc1)NCCSCc1ccccc1Cl	41.7*	47.9*	6.7%	2.5%	-1.5%	-1.7%
Nc1c(-c2ccc(Cl)cc2)cnc2c(-c3ccc(F)cc3)cnn12	34.3*	87.6*	12.5%	302.3%	-1.1%	195.1%
COc1ccc(-c2nc3scc(-c4ccc(OC)c(OC)c4)c3c(=O)o2)cc1	-3.3	1.6	-5.9%	31.3%	11.3%	19.0%
CC(C)(C)C(=O)Nc1sc2c(c1-c1nc3ccccc3[nH]1)CCCC2	11.8	16.1	15.9%	?	-0.9%	9.28µM*
COCCNC(=O)/C(C#N)=C/c1c(N2CCN(c3ccc(OC)cc3)CC2)nc2c(C)cccn2c1=O	0.7	-3.0	-7.7%	?	0.4%	·
NC(=O)c1ccccc1NC(=O)Nc1ccc(F)c(Cl)c1	42.1*	55.8*	-1.4%	?	-0.6%	25.1%
CCOC(=O)C1(Cc2ccc(OC)cc2)CCN(C(=O)C2=CCCC2)CC1	1.1	21.6	9.4%	2.9%	-0.2%	-10.2%
CC1CCN(CC(=O)Nc2ccccc2-c2ccccc2)CC1	-3.5	0.8	3.3%	?	2.5%	?
CCCCn1c(N)c(N(CC(C)C)C(=O)CN2C(=O)NC3(CCC(C(C)(C)CC)CC3)C2=O)c(=O)[nH]c1=O (stereo not drawn)	·	·	2.4%	·	·	·

Bioassay records (PubChem)
